The whole screen tested about 52,000 compounds, of which about 4,300 (8.3%) were called active. This is one part of a sample in which actives are shown more often than they occur. Unmarked numbers belong to inactive results. Cut-off read from the data, not from the text of the source: active = survival mostly below about 52% (no sharp cut-off); inactive = mostly above about 56%.
Each molecule was assayed on DeltatarO mutant (assay: growth inhibition of S. aureus wild type versus tarO mutant, primary screen, teichoic acid synthesis inhibitors, RN4220, OD600 (AID 463173)). Details: OD600, 18 h, hits give low values, screened at 18.75 µg/mL (by protocol).

SMILES | survival
Cc1cccc(NS(=O)(=O)c2nnc(NC(=O)c3cccc(C)c3)s2)c1 | 61%
COC(=O)CSc1nc(-c2ccccc2)cc(C(F)(F)F)n1 | 88%
COc1ccc(C(=O)Nc2ccccc2C(=O)NC(C(=O)O)C(C)C)cc1 (stereo unspecified) | 84%
COc1cccc(Cn2nnc(C(=O)Nc3cc(C)ccc3C)c2N)c1 | 100%
CCOC(=O)c1cccc(NC(=O)CCc2c(C)nc3c4cccnc4nn3c2C)c1 | 100%
Cc1cc2oc(C(=O)Nc3sc4c(c3C(=O)NCC3CCCO3)CCCC4)cc(=O)c2cc1C (stereo unspecified) | 47% (active)
Cn1c(SCc2ccc(F)cc2)nc2ccc(C(=O)NCc3ccccc3)cc21 | 49%
Cc1cc(N2CCCCC2)nc2ccc(NC(=O)/C=C/c3ccc(OCCC(C)C)cc3)cc12 | 56%
Cc1ccc(Cl)cc1N1CCN(C(=O)Cn2cnc3onc(-c4ccc(F)cc4)c3c2=O)CC1 | 75%
Cn1c(=O)c2c(nc(SCC(=O)Nc3ccccc3)n2Cc2ccccc2F)n(C)c1=O | 43% (active)
COc1cccc(CNC(=O)C2CCCN(S(=O)(=O)c3cn(C)cn3)C2)c1 (stereo unspecified) | 75%
COc1ccc(C(=O)c2cn(Cc3ccc(F)cc3)c3ccc(C)cc3c2=O)cc1 | 24% (active)
CSc1ccc(CCNC(=O)c2ccc3c(Cl)c4c(nc3c2)CCCC4)cc1 | 64%
O=C(Cc1ccc(F)cc1)NCCc1csc(-c2cccc(F)c2)n1 | 88%
Cc1ccc(CN(Cc2ccco2)C(=O)COc2cc(C)c(Cl)c(C)c2)cc1 | 58%
COc1ccc(CNC(=O)Cc2coc3ccc(C)cc23)cc1 | 108%
Cc1ccc(-c2nc(N3CCN(c4ccccc4Cl)CC3)c3ccccc3n2)cc1 | 52%
Cc1ccc(NC(=O)c2sc3nc(-c4ccc(F)cc4)cn3c2C)c(C)c1 | 81%
CCCc1cc(=O)[nH]c(Nc2ccc(C(=O)O)cc2)n1 | 62%
FC(F)(F)c1cccc(N2CCN(c3nc4ccccc4n4cnnc34)CC2)c1 | 25% (active)
CC1CCCN(Cc2c(O)ccc3c(=O)c(-c4ccc(Cl)cc4)c(C(F)(F)F)oc23)C1 (stereo unspecified) | 46% (active)
COc1ccc(C2C=C(c3ccccc3)Nc3nc(NC(=O)/C=C/c4ccc(Cl)cc4)nn32)cc1 (stereo unspecified) | 53%
COc1ccccc1NC(=O)c1oc2ccccc2c1NC(=O)Cc1ccccc1 | 78%

SMILES | survival
Cc1ccc2c(c1)N(C(=O)c1ccc(F)cc1)C(C)(C)CC2(C)c1ccccc1 (stereo unspecified) | 24% (active)
CC(C(=O)Nc1ccc(F)c(Cl)c1)N1Cc2ccccc2C1=O (stereo unspecified) | 8% (active)
CCOc1ccc2oc(=O)cc(CN3CCN(c4ccccc4)CC3)c2c1 | 83%
Cc1ccc(S(=O)(=O)n2nc(-c3ccccc3)nc2NCc2ccccc2Cl)cc1 | 85%
Cc1noc(Cn2c(=O)c3cc4c(cc3n(CC(=O)Nc3cccc(Cl)c3)c2=O)OCO4)n1 | 122%
COc1ccccc1N1CCN(C(=O)c2cc(-c3ccccc3O)on2)CC1 | 61%
Cc1ccc(C)c(CN2C(=O)C(O)(c3c(C)[nH]c4ccccc34)c3ccccc32)c1 (stereo unspecified) | 51%
Cc1ccc(COC(=O)c2ccc(-c3nnn(Cc4ccc(C)cc4)n3)cc2)cc1 | 69%
O=C(COc1ccccc1)N(Cc1cccnc1)c1nc2c(F)cc(F)cc2s1 | 84%
O=C1CN(C(=O)COc2ccc(Cl)cc2Cl)C(c2ccccc2)c2cc(F)ccc2N1 (stereo unspecified) | 88%
Cc1ccccc1C(=O)Nc1ccc2nc(SCC(=O)N3CCc4ccccc43)sc2c1 | 106%
COC(=O)c1ccc(NC(=O)c2nn(C)c3c2CS(=O)(=O)c2ccccc2-3)cc1 | 81%
O=C(CC(c1ccccc1)c1ccccc1)N1CCN(Cc2ccc3c(c2)OCO3)CC1 | 67%
COc1ccc(CCNc2oc(/C=C/c3ccc(OC)c(OC)c3)nc2C#N)cc1 | 90%
COc1ccc2c(c1)c(=O)c(C(=O)c1ccc(C)c(C)c1)cn2CC(=O)Nc1ccc2c(c1)OCCO2 | 76%
CC1CCCN(C(=O)CSc2c3c(nc4cc(Cl)ccc24)CCCC3)C1 (stereo unspecified) | -5% (active)
O=C(CCCc1nc(-c2ccc(Cl)cc2)no1)NCc1ccco1 | 54%
CCc1ccc(NC(=O)c2ccc(F)c(S(=O)(=O)NC3CCCCCC3)c2)cc1 | -2% (active)
CCc1ccc(NC(=O)CC2C(=O)N(c3ccc(OC)cc3)C(=O)N2Cc2ccc(OC)cc2)cc1 (stereo unspecified) | 100%
Cc1ccc(C(C)C)c(OCC(=O)NCC2(N(C)C)CCCCC2)c1 | 95%
CCOc1ccc(NC(=O)CC2C(=O)N(c3ccc(F)cc3)C(=O)N2Cc2ccc(OC)c(OC)c2)cc1 (stereo unspecified) | 90%
C#CCn1cc(/C=C(/C#N)C(=O)Nc2ccccc2)c2ccccc21 | 54%
CCc1ccccc1NC(=O)C(=O)NCC(c1cccnc1)N1CCc2ccccc21 (stereo unspecified) | 58%

Reference: PubChem BioAssay AID463173 (ICCB-Longwood Screening Facility, Harvard Medical School, 2010)
